Measurements: PubChem BioAssay AID1159580 (chemical genetic matrix, 2015)
The campaign covered roughly 5,500 compounds. About 2,000 (36%) were called active. Inconclusive results (about 18%) are left out. The list shows a part of the results. A number with no mark means an inactive call. Rule as the data show it: active = normalized growth mostly below about 0.91 (no sharp cut-off); inconclusive = no clear call, values can overlap the other calls; inactive = mostly above about 0.92.

Assay: chemical genetic growth profiling, strain panel (AID 1159580);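 also: tested at 20 µM; growth read once vehicle control cultures reached saturation at 30 °C; 1 = growth at the plate median or of vehicle wells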
Conditions: growth OD

With `C#CCCCCCCCCCCCC(=O)CC(O)COC(C)=O` (centres undefined) the normalized growth (S. cerevisiae deletion strains, locus YJR043C, strain POL32, stronger effect = lower value) was 0.865, the normalized growth (S. cerevisiae deletion strains, locus YJR075W, strain HOC1, stronger effect = lower value) was 0.771 (active) and the normalized growth (S. cerevisiae deletion strains, locus YKL009W, strain mrt4, stronger effect = lower value) was 0.901. For the same compound, the normalized growth (S. cerevisiae deletion strains, locus YKL068W, stronger effect = lower value) was 0.977, the normalized growth (S. cerevisiae deletion strains, locus YKL085W, strain MDH1 (second series), stronger effect = lower value) was 0.958 and the normalized growth (S. cerevisiae deletion strains, locus YKL085W, strain MDH1, stronger effect = lower value) was 0.958. The normalized growth (S. cerevisiae deletion strains, locus YKL160W, strain elf1, stronger effect = lower value) was 0.969, the normalized growth (S. cerevisiae deletion strains, locus YKL190W, strain CNB1, stronger effect = lower value) was 0.82 (active) and the normalized growth (S. cerevisiae deletion strains, locus YKR001C, strain vps1, stronger effect = lower value) was 0.754 (active). The normalized growth (S. cerevisiae deletion strains, locus YKR026C, strain gcn3, stronger effect = lower value) was 0.991, the normalized growth (S. cerevisiae deletion strains, locus YKR091W, strain srl3, stronger effect = lower value) was 0.988 and the normalized growth (S. cerevisiae deletion strains, locus YLL001W, strain dnm1, stronger effect = lower value) was 1. It also gave a normalized growth (S. cerevisiae deletion strains, locus YLL026W, stronger effect = lower value) of 0.995, a normalized growth (S. cerevisiae deletion strains, locus YLL041C, strain sdh2, stronger effect = lower value) of 0.989 and a normalized growth (S. cerevisiae deletion strains, locus YLR027C, strain aat2, stronger effect = lower value) of 0.994. For the same compound, the normalized growth (S. cerevisiae deletion strains, locus YLR039C, strain RIC1, stronger effect = lower value) was 0.688, the normalized growth (S. cerevisiae deletion strains, locus YLR058C, strain SHM2, stronger effect = lower value) was 0.86 (active) and the normalized growth (S. cerevisiae deletion strains, locus YLR102C, strain apc9, stronger effect = lower value) was 0.97. The normalized growth (S. cerevisiae deletion strains, locus YLR221C, strain rsa3, stronger effect = lower value) was 0.935, the normalized growth (S. cerevisiae deletion strains, locus YLR258W, strain gsy2, stronger effect = lower value) was 0.972 and the normalized growth (S. cerevisiae deletion strains, locus YLR262C, strain YPT6 (second series), stronger effect = lower value) was 0.807 (active). The normalized growth (S. cerevisiae deletion strains, locus YLR262C, strain YPT6, stronger effect = lower value) was 0.655, the normalized growth (S. cerevisiae deletion strains, locus YLR268W, strain sec22, stronger effect = lower value) was 0.784 (active) and the normalized growth (S. cerevisiae deletion strains, locus YLR320W, strain mms22, stronger effect = lower value) was 0.845 (active). For the same compound, the normalized growth (S. cerevisiae deletion strains, locus YLR330W, strain CHS5, stronger effect = lower value) was 0.753 (active), the normalized growth (S. cerevisiae deletion strains, locus YLR342W, strain FKS1 (second series), stronger effect = lower value) was 0.794 and the normalized growth (S. cerevisiae deletion strains, locus YLR342W, strain FKS1, stronger effect = lower value) was 0.953. The normalized growth (S. cerevisiae deletion strains, locus YLR357W, strain rsc2, stronger effect = lower value) was 1.01, the normalized growth (S. cerevisiae deletion strains, locus YLR370C, strain arc18, stronger effect = lower value) was 0.978 and the normalized growth (S. cerevisiae deletion strains, locus YLR371W, strain rom2, stronger effect = lower value) was 0.964. For the same compound, the normalized growth (S. cerevisiae deletion strains, locus YLR384C, strain iki3, stronger effect = lower value) was 0.996, the normalized growth (S. cerevisiae deletion strains, locus YLR418C, strain cdc73, stronger effect = lower value) was 0.364 (active) and the normalized growth (S. cerevisiae deletion strains, locus YML016C, strain PPZ1, stronger effect = lower value) was 0.994. For the same compound, the normalized growth (S. cerevisiae deletion strains, locus YML032C, strain rad52, stronger effect = lower value) was 0.86 (active), the normalized growth (S. cerevisiae deletion strains, locus YML120C, strain ndi1, stronger effect = lower value) was 0.986 and the normalized growth (S. cerevisiae deletion strains, locus YML124C, strain tub3, stronger effect = lower value) was 0.974. It also gave a normalized growth (S. cerevisiae deletion strains, locus YMR058W, strain fet3, stronger effect = lower value) of 0.97, a normalized growth (S. cerevisiae deletion strains, locus YMR078C, strain ctf18, stronger effect = lower value) of 0.961 and a normalized growth (S. cerevisiae deletion strains, locus YMR125W, strain sto1, stronger effect = lower value) of 0.979. The normalized growth (S. cerevisiae deletion strains, locus YMR129W, stronger effect = lower value) was 0.999, the normalized growth (S. cerevisiae deletion strains, locus YMR205C, strain PFK2, stronger effect = lower value) was 0.893 and the normalized growth (S. cerevisiae deletion strains, locus YMR223W, strain ubp8, stronger effect = lower value) was 0.841 (active). The normalized growth (S. cerevisiae deletion strains, locus YMR231W, strain pep5, stronger effect = lower value) was 0.957, the normalized growth (S. cerevisiae deletion strains, locus YMR263W, strain SAP30, stronger effect = lower value) was 0.848 (active) and the normalized growth (S. cerevisiae deletion strains, locus YMR307W, strain GAS1, stronger effect = lower value) was 0.99. For the same compound, the normalized growth (S. cerevisiae deletion strains, locus YNL067W, strain RPL9B, stronger effect = lower value) was 0.742 (active), the normalized growth (S. cerevisiae deletion strains, locus YNL071W, strain lat1, stronger effect = lower value) was 0.748 (active) and the normalized growth (S. cerevisiae deletion strains, locus YNL128W, strain TEP1, stronger effect = lower value) was 0.872. For the same compound, the normalized growth (S. cerevisiae deletion strains, locus YNL153C, strain GIM3, stronger effect = lower value) was 0.826 (active), the normalized growth (S. cerevisiae deletion strains, locus YNL209W, strain ssb2, stronger effect = lower value) was 0.981 and the normalized growth (S. cerevisiae deletion strains, locus YNL233W, strain BNI4, stronger effect = lower value) was 0.685 (active). For the same compound, the normalized growth (S. cerevisiae deletion strains, locus YNL248C, strain rpa49, stronger effect = lower value) was 0.973, the normalized growth (S. cerevisiae deletion strains, locus YNL250W, strain rad50, stronger effect = lower value) was 0.989 and the normalized growth (S. cerevisiae deletion strains, locus YNL271C, strain bni1, stronger effect = lower value) was 0.965. The normalized growth (S. cerevisiae deletion strains, locus YNL298W, strain CLA4, stronger effect = lower value) was 0.898 (active), the normalized growth (S. cerevisiae deletion strains, locus YNL307C, strain MCK1, stronger effect = lower value) was 0.166 (active) and the normalized growth (S. cerevisiae deletion strains, locus YNL322C, strain KRE1 (second series), stronger effect = lower value) was 0.985. For the same compound, the normalized growth (S. cerevisiae deletion strains, locus YNL322C, strain KRE1, stronger effect = lower value) was 0.971, the normalized growth (S. cerevisiae deletion strains, locus YNR049C, strain mso1, stronger effect = lower value) was 0.982 and the normalized growth (S. cerevisiae deletion strains, locus YNR052C, strain pop2, stronger effect = lower value) was 0.931. For the same compound, the normalized growth (S. cerevisiae deletion strains, locus YOL006C, strain TOP1, stronger effect = lower value) was 0.637, the normalized growth (S. cerevisiae deletion strains, locus YOL012C, strain htz1) was 0.999 and the normalized growth (S. cerevisiae deletion strains, locus YOL147C, strain pex11, stronger effect = lower value) was 0.71 (active). The normalized growth (S. cerevisiae deletion strains, locus YOR001W, strain rrp6, stronger effect = lower value) was 0.966, the normalized growth (S. cerevisiae deletion strains, locus YOR061W, strain CKA2, stronger effect = lower value) was 0.514 (active) and the normalized growth (S. cerevisiae deletion strains, locus YOR069W, strain VPS5, stronger effect = lower value) was 0.978. The normalized growth (S. cerevisiae deletion strains, locus YOR070C, strain gyp1, stronger effect = lower value) was 0.964, the normalized growth (S. cerevisiae deletion strains, locus YOR080W, strain dia2, stronger effect = lower value) was 0.977 and the normalized growth (S. cerevisiae deletion strains, locus YOR083W, strain WHI5, stronger effect = lower value) was 0.967. For the same compound, the normalized growth (S. cerevisiae deletion strains, locus YOR106W, strain vam3, stronger effect = lower value) was 0.889, the normalized growth (S. cerevisiae deletion strains, locus YOR136W, strain idh2, stronger effect = lower value) was 0.929 and the normalized growth (S. cerevisiae deletion strains, locus YOR144C, strain elg1, stronger effect = lower value) was 0.93 (active). For the same compound, the normalized growth (S. cerevisiae deletion strains, locus YOR184W, strain ser1, stronger effect = lower value) was 0.62 (active), the normalized growth (S. cerevisiae deletion strains, locus YOR265W, strain rbl2, stronger effect = lower value) was 0.982 and the normalized growth (S. cerevisiae deletion strains, locus YOR270C, strain vph1, stronger effect = lower value) was 0.932. For the same compound, the normalized growth (S. cerevisiae deletion strains, locus YOR290C, strain snf2, stronger effect = lower value) was 0.903, the normalized growth (S. cerevisiae deletion strains, locus YOR316C, strain cot1, stronger effect = lower value) was 0.962 and the normalized growth (S. cerevisiae deletion strains, locus YPL051W, strain arl3, stronger effect = lower value) was 0.926. The normalized growth (S. cerevisiae deletion strains, locus YPL055C, strain LGE1, stronger effect = lower value) was 0.612 (active), the normalized growth (S. cerevisiae deletion strains, locus YPL078C, strain atp4, stronger effect = lower value) was 0.976 and the normalized growth (S. cerevisiae deletion strains, locus YPL106C, strain sse1, stronger effect = lower value) was 1.01. It also gave a normalized growth (S. cerevisiae deletion strains, locus YPL240C, strain hsp82, stronger effect = lower value) of 0.977, a normalized growth (S. cerevisiae deletion strains, locus YPL241C, strain CIN2, stronger effect = lower value) of 0.96 and a normalized growth (S. cerevisiae deletion strains, locus YPR119W, strain clb2, stronger effect = lower value) of 0.98. For the same compound, the normalized growth (S. cerevisiae deletion strains, locus YPR141C, strain kar3, stronger effect = lower value) was 0.959, the normalized growth (S. cerevisiae deletion strains, locus YPR163C, strain tif3, stronger effect = lower value) was 0.626 (active) and the normalized growth (S. cerevisiae deletion strains, locus YPR167C, strain met16, stronger effect = lower value) was 0.947. For the same compound, the normalized growth (S. cerevisiae deletion strains, strain wtn01, stronger effect = lower value) was 0.801 (active) and the normalized growth (S. cerevisiae strains, strain wild type, stronger effect = lower value) was 0.83 (active).
